According to PubChem BioAssay AID1706 (The Scripps Research Institute Molecular Screening Center, 2009):
In all, about 290,000 compounds went through this assay and about 400 (0.14%) were called active. No stated cut-off is given here; in the data, active means inhibition above about 12%; inactive means the rest. Many of the other results were omitted from the sample, so actives are more common in it than they were.

biological target: Replicase polyprotein 1ab (Severe acute respiratory syndrome coronavirus) (UniProt P0C6X7); test: blockers of SARS 3CLpro peptide cleavage – biochemical, quenched FRET, primary screen (AID 1706); conditions: recombinant SARS-CoV 3CLpro, at 6 µM, stronger effect = higher value

Compound | inhibition
O=C(NCc1ccco1)C(c1ccncc1)N(C(=O)Cn1nnc2ccccc21)c1ccccc1 (stereo not drawn) | 1.89% (inactive)
Cc1ccc(C(CNC(=O)Nc2ccccc2)N2CCN(C)CC2)cc1 (stereo not drawn) | -5.22% (inactive)
O=C(CCc1nnc2ccc(NCc3ccccc3Cl)nn12)NCC1CCN(C2CCCC2)C1 (stereo not drawn) | 2.8% (inactive)
O=C(Nc1ccc(S(=O)(=O)N2CCCCC2)cc1)C1CC(=O)N(c2ccc(F)cc2)C1 (stereo not drawn) | 1.61% (inactive)
COc1ccc(NC(=O)c2ccccc2[N+](=O)[O-])cc1OC | 3.06% (inactive)
COc1cc(C(=O)NCCOC(=O)c2cccc(N(C)C)c2)cc(OC)c1OC | 0.81% (inactive)
COc1ccc(CNC(=O)c2cc(=O)c3c(C)cc(C)cc3o2)cc1 | 6.16% (inactive)
Cc1ccccc1-c1nc(CS(=O)(=O)CC(=O)NC(C)c2ccccc2)c(C)o1 (stereo not drawn) | -0.9% (inactive)
COc1ccc(N2CC(C(=O)NCCS(=O)(=O)N3CCN(c4ccccc4)CC3)CC2=O)cc1 (stereo not drawn) | 0.28% (inactive)
Clc1ccc(Cc2nn3c(-c4ccncc4)nnc3s2)cc1 | 2.77% (inactive)
Cc1oc2c(F)c(F)c(F)c(F)c2c1S(=O)(=O)Nc1cccc(C(F)(F)F)c1 | 17.6% (active)
CCc1nnc(NC(=O)[C@@H](NC(=O)c2cccc(C)c2)C(C)C)s1 | 4.69% (inactive)
Cc1cc(C)cc(C(=O)NCCN2CCOCC2)c1 | -2.25% (inactive)
COc1cccc(CNS(=O)(=O)c2cc3c(cc2C)n(C)c(=O)c(=O)n3C)c1 | 3.5% (inactive)
COc1ccc(-c2nn(-c3ccccc3)cc2/C=C\C(=O)Nc2ccc(C(=O)O)cc2)cc1 | 7.15% (inactive)
COc1ccc(C(=O)NC(=S)N2CCNC(=O)C2CC(=O)OC(C)C)cc1 (stereo not drawn) | 0.58% (inactive)
O=c1[nH]c(/C=C\c2cccc(C(F)(F)F)c2)nc(O)c1[N+](=O)[O-] | -0.63% (inactive)
Cc1ccc(S(=O)(=O)N2CC(C)N(S(C)(=O)=O)C2)cc1 (stereo not drawn) | -3.38% (inactive)
COCC1CCN(C(=O)c2ccc3oc(Cc4ccccc4)nc3c2)C1 (stereo not drawn) | 1.1% (inactive)
CCOc1ccc(-c2n[nH]c(C)c2-c2ccccn2)c(O)c1 | 3.95% (inactive)
O=C(NCc1ccccc1)c1ccc(S(=O)(=O)Nc2cccc(C(F)(F)F)c2)cc1 | 17.3% (active)
COc1ccc(C(C(=O)NC(C)(C)C)N(C(=O)Cn2nnc3ccccc32)c2ccc(C(C)=O)cc2)cc1O (stereo not drawn) | 3.87% (inactive)

Compound | inhibition
COc1ccc2[nH]cc(/C=C(/C#N)S(=O)(=O)c3ccccc3)c2c1 | 4.75% (inactive)
CC(=O)c1cnc(Nc2nc(C)c3cc(C)ccc3n2)nc1C | 2.54% (inactive)
COc1ccc2cc(CCl)c(Cl)nc2c1 | -3.78% (inactive)
Cc1ccc(OCC(=O)Nc2ccc(C(=O)O)cc2NC(=O)COc2ccc(C)c(C)c2)cc1C | 14.3% (active)
COc1ccc([N+](=O)[O-])cc1NCC(=O)c1ccc(C)cc1 | -0.37% (inactive)
Cc1ccc2cccc(OCCCOc3ccccc3CO)c2n1 | -3.15% (inactive)
Fc1ccccc1/C=N/Nc1cc(N2CCCCC2)ncn1 | 0.22% (inactive)
CCC(C)(C)NC(=O)CN(C(=O)CCC(=O)Nc1nccs1)c1ccc2c(c1)OCO2 | -3.34% (inactive)
COc1cc(NS(=O)(=O)c2ccc(NC(=S)NC(=O)c3ccc(Br)cc3)cc2)ncn1 | -2.77% (inactive)
O=C(NCCCN1CCOCC1)C1CCCN(S(=O)(=O)N2CCCCC2)C1 (stereo not drawn) | 0.26% (inactive)
COc1ccccc1N(C(=O)Cn1nnc2ccccc21)C(C(=O)NCc1ccco1)c1ccc(C)o1 (stereo not drawn) | 20.2% (active)
Nc1ncc(CN2CCCC(C(=O)Nc3ccc(-c4ccco4)cc3)C2)cn1 (stereo not drawn) | -4.02% (inactive)
O=C(C1CCC(C(=O)N2CCCC2)CC1)N1CCCC1 (stereo not drawn) | -3.63% (inactive)
Cc1c(C(=O)NCC(c2ccco2)N2CCCC2)oc2ccc(Cl)cc12 (stereo not drawn) | -1.9% (inactive)
CCc1ccc(N(C(=O)c2csnn2)C(C(=O)NC2CCCCC2)c2ccncc2)cc1 (stereo not drawn) | 0.17% (inactive)
O=C(O)/C=C/c1cn(Cc2ccccc2)nc1-c1cccs1 | 3.03% (inactive)
CCN1CCN(C(=O)Cn2nc(C)n3c(cc4c(OC)cccc43)c2=O)CC1 | -4.38% (inactive)
CC12CCC(C(=O)N(NC(=O)c3ccccc3O)C1=O)C2(C)C (stereo not drawn) | 5.94% (inactive)
CN(Cc1ccccc1)C(=O)c1cccc(C(=O)N(C)Cc2ccccc2)c1 | -1.52% (inactive)
O=C(Nc1cccc(NC(=O)c2ccccc2[N+](=O)[O-])c1)c1ccccc1Cl | 0.79% (inactive)
COc1cccc(CNC(=O)CN(C)S(=O)(=O)c2ccc3c(c2)c(=O)n(C)c(=O)n3C)c1 | 0.08% (inactive)
C[C@@]12C(=O)N(c3cccc(Br)c3)C(=O)N1[C@H](c1ccc(Cl)cc1)[C@@H]1C(=O)N(C3CCCCC3)C(=O)[C@@H]12 | 32.5% (active)

Compound | inhibition
Cc1ccc2c(c1)C1CN(C)CCC1N2S(=O)(=O)c1ccc(Oc2ccc([N+](=O)[O-])cc2)cc1 (stereo not drawn) | 0.21% (inactive)
Cc1nn2c(=O)cc(COC(=O)c3ccc(NC(=O)C(C)(C)C)cc3)nc2s1 | -0.62% (inactive)
O=C(CN1CCC(NC(=O)Nc2ccccc2)CC1)Nc1cccc([N+](=O)[O-])c1 | -2.45% (inactive)
O=Cc1cn(Cc2ccccc2)nc1-c1cccnc1 | 39.5% (active)
CC(C)CCn1cnc2c1c(=O)n(CC(=O)NC(N)=O)c(=O)n2Cc1ccccc1 | 2.02% (inactive)
Cc1cccc([C@@H]2[C@@H]3C(=O)N(Cc4ccccc4)C(=O)[C@@H]3[C@]3(C)C(=O)N(c4ccc(Br)cc4)C(=O)N23)c1 | -2.23% (inactive)
COc1ccc(N2CCN(C(=O)CNC(=O)c3ccc(Br)o3)CC2)cc1 | -5.34% (inactive)
Cc1ccc(C(=O)NCCN2CCOCC2)cc1C | 13.4% (active)
CCc1ccc(-n2c(SCc3cc(=O)n4cc(Br)ccc4n3)nc3[nH]ncc3c2=O)cc1 | 0.2% (inactive)
CN1CCN(C(=O)c2ccc(NS(=O)(=O)c3ccccc3)cc2)CC1 | -0.96% (inactive)
CCOC(CNC(=O)C(=O)NCC(c1ccco1)N1CCN(c2ccc(OC)cc2)CC1)OCC (stereo not drawn) | -3.43% (inactive)
COc1cccc(CC2(CO)CCCN(Cc3ccc(OC(F)F)cc3)C2)c1 (stereo not drawn) | -5.59% (inactive)
COc1cccc(NC(=O)CN2CCN(CC(=O)Nc3ccccc3Cl)CC2)c1 | -3.69% (inactive)
CCNS(=O)(=O)c1ccc(NC(=O)Nc2cccc(C(F)(F)F)c2)cc1 | -1.22% (inactive)
COc1ccc(CN(C)C(=O)CC(c2ccccc2)c2ccccc2)cc1 | 4.64% (inactive)
CCOC(=O)C1CCCN(CCSc2ccc(C)cc2)C1 (stereo not drawn) | -2.08% (inactive)
O=C(NCCCn1ccnc1)c1cc2c(s1)CCCC2 | -1.18% (inactive)
COc1ccc(C(C(=O)NCC2CCCO2)N(C(=O)Cn2nnc3ccccc32)c2ccc(NC(C)=O)cc2)cc1OC (stereo not drawn) | 11.5% (inactive)
O=C(NC(Cc1ccccc1)C(=O)O)/C(=C\c1ccccc1)NC(=O)c1ccco1 (stereo not drawn) | 1.59% (inactive)
CC(C)C[C@@H](CO)N1CCN(Cc2ccc(O)cc2)CCC1=O | -3.5% (inactive)
C=C(C)COc1ccc(-c2n[nH]c(C)c2-c2ccccc2)c(O)c1 | 14.1% (active)
Cc1cccc(C(=O)Nc2nnc(S(=O)(=O)N3CCCCCC3)s2)c1 | 0.72% (inactive)

Compound | inhibition
CCCCCCCCCCCCN1C(=O)CSC1c1cccnc1 (stereo not drawn) | 0.63% (inactive)
O=C(Cc1ccc(Br)cc1)NCCN1CCOCC1 | -3.15% (inactive)
Cc1ccc(-c2nn(-c3ccccc3)cc2C(=O)Nc2cccc(S(=O)(=O)N3CCOCC3)c2)cc1 | 1.75% (inactive)
COc1ccccc1/C=C/C(=O)NC(=S)N1CCOCC1 | 2.02% (inactive)
COc1ccccc1C(=O)NCc1nnc(SC(C)C(=O)Nc2nccs2)n1C (stereo not drawn) | 1.41% (inactive)
C[C@H](NC(=O)C1CC(=O)N(c2ccc3c(c2)OCCO3)C1)C(=O)N1CCC(C(=O)O)CC1 (stereo partly drawn) | 2.21% (inactive)
COC(=O)c1cc(NC(=O)Cc2ccccc2[N+](=O)[O-])ccc1Cl | 13.9% (active)
COc1ccccc1CNC(=O)C1CCN(S(=O)(=O)c2ccc3c(c2)OCCO3)CC1 | 0.14% (inactive)
CCc1nonc1NC(=O)c1oc2ccc(Cl)cc2c1C | -1.85% (inactive)
CN(C)S(=O)(=O)c1cccc(C(=O)OCC(=O)N2CCCC2=O)c1 | 0.39% (inactive)
COc1cc(CCC(=O)N2CCN(c3ccccc3Cl)CC2)cc(OC)c1OC | -0.35% (inactive)
CC1(C)N=C(c2ccccn2)C(C)(C)N1O | -1.96% (inactive)
CCn1c(/C=C/Nc2ccccc2)[n+](CC)c2ccc(C(=O)OCC(F)(F)F)cc21 | -5.62% (inactive)
Cc1cccc2c1N(CC(=O)OC(C)C)C(=O)C2=O | 4.13% (inactive)
O=C(/C=C/c1ccc(F)cc1)Nc1cccc(S(=O)(=O)Nc2cccc(C(F)(F)F)c2)c1 | 5.74% (inactive)
CC(=O)Nc1ccc(S(=O)(=O)N(C)CC(=O)NCCC2=CCCCC2)cc1 | -0.77% (inactive)
COc1ccc(N(Cc2ccc(N(C)C)cc2)C(=O)c2ccc(S(C)(=O)=O)cc2)cc1 | 0.16% (inactive)
Cc1cccc(OCC(=O)Nc2ccc(C(=O)O)cc2NC(=O)COc2cccc(C)c2)c1 | 6.23% (inactive)
O=C(COC(=O)c1cc(=O)[nH]c2ccccc12)Nc1nc(-c2cccc(Br)c2)cs1 | 2.23% (inactive)
COc1ccc(Cc2nc3ccc(C(=O)N4CCC(N(C)C)C4)cc3o2)cc1 (stereo not drawn) | -1.77% (inactive)
COc1ccc(NC(=O)CSc2nncc(=O)n2N)cc1OC | -1.55% (inactive)
O=C(c1cc(=O)c2ccccc2o1)N1CCN(c2ccccc2)CC1 | 13.7% (active)
